Screening results (PubChem BioAssay)
HT1080 IDH1KD tx: kills HT-1080 cells with IDH1 knockdown. HT-1080 IDH1 knockdown viability, ATP luminescence, 48 h. Potency, µM (titrated, usually from 46.1 µM), inactives show at the top dose activity, negative = toxicity, most hits filed as cytotoxic. 360,000 compounds, 2% hits;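 note: 0% = DMSO wells and -100% = cell-free medium wells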
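% activity derives from luminescence (CellTiter-Glo), normalised to DMSO and no-cell wells. HT-1080-IDH1KD cells, 750/well, had 48 h compound exposure at 37 °C.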
KB-3-1 tox: KB-3-1 parental cell cytotoxicity; KB-3-1 viability, CellTiter-Glo ATP luminescence, 72 h; Potency, µM (doses to about 46.1 µM), usual class: cytotoxic; 400,000 compounds, 1.4% hits; AID 1347075; note: nearly all actives have a fitted effect of over 60% in size
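Here the drug-naive KB-3-1 line serves as comparator for MDR sub-line selectivity; cells received compound titrations, 72 h at 37 °C, then CellTiter-Glo readout.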
DT40 TDP1 no CPT: qHTS for Inhibitors of human tyrosyl-DNA phosphodiesterase 1 (TDP1): qHTS in cells in absence of CPT; DT40 Tdp1-/- hTDP1 cells, no CPT, ATP luminescence, 48 h; Potency, µM (highest dose often 46.2 µM), for inactives: top-dose activity change, negative = growth inhibition, actives largely listed as inhibitors; 420,000 compounds, 15% hits; note: nearly all actives have a fitted effect of over 55% in size
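Growth of hTDP1-complemented DT40 Tdp1-knockout cells is measured by ATP luminescence after at least 48 hr compound exposure at 37 °C, with DMSO substituting for the 20 nM CPT used in the parallel screen.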
KB-V1 cytotox: kills drug-selected multidrug resistant KB-V1 cells. KB-V1 MDR cells viability, CellTiter-Glo, 72 h. Potency, µM (series often up to 46.1 µM), hits mostly cytotoxic. 400,000 compounds, 3.4% hits. AID 1347076; note: nearly all actives have a fitted effect of over 60% in size
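Compound-treated KB-V1 multidrug-resistant cells, 72 h, 37 degrees C; viability by CellTiter-Glo. Fitted qHTS curves give the values.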
HT1080-NT tox: kills 2HG-producing HT-1080-NT fibrosarcoma cells | HT-1080-NT fibrosarcoma viability, CellTiter-Glo ATP luminescence, 48 h | Potency, µM (titrated, usually from 46.1 µM), for inactives: at the highest dose activity, negative = less viability, hits mostly cytotoxic | 360,000 compounds, 1.6% hits | AID 686970;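 note: NT is the 2HG producing partner of a matched IDH1 knockdown line; 0% = DMSO-treated cells and -100% = media-only wells without cells; nearly all actives have a fitted effect of over 55% in size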
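750 cells/well, RPMI + 5% FBS; 2 h settle, compound pin-transfer, 48 h at 37 degrees C. CellTiter-Glo 10 min RT, luminescence. Normalized to DMSO and media-only wells.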
TDP1 cell CPT: DT40-hTDP1 cell growth loss with CPT | chicken DT40 Tdp1-/-;hTDP1 cells + 20 nM CPT, ATP luminescence, 48 h | AID 686979 | 420,000 compounds, 12% hits | Potency, µM (highest dose often 46.2 µM), for the others: at the top dose activity change, negative = growth inhibition, most hits filed as inhibitors; note: nearly all actives have a fitted effect of over 55% in size
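Chicken DT40 Tdp1-/- cells complemented with human TDP1, 400 cells/well, exposed to compounds plus 20 nM camptothecin for at least 48 h at 37 C; viability read as ATP content by CellTiter-Glo luminescence.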
* marks the source's active call; other numbers are inactive results; i = inactive; u = inconclusive; x = no result shown; [ ] = dose if it differs, or a comment. An excerpt weighted towards active compounds, which were near 19% of everything screened. Calls come from the whole dose curve; as a rule, active = well fitted curve in the direction sought with a large enough effect; inconclusive = small, poorly fitted or top-dose-only effect, or another doubt; inactive = no such curve, though single readings can be large; an effect the other way counts as inactive or inconclusive. Unless noted, % is set by controls: 0 for no effect and ±100 for the full control effect; potency is the fitted concentration of half-maximal effect.

SMILES | HT1080 IDH1KD tx | KB-3-1 tox | DT40 TDP1 no CPT | KB-V1 cytotox | HT1080-NT tox | TDP1 cell CPT
COC(=O)c1cnn(-c2ccccc2)c1/C=N/NC(=S)Nc1ccccc1 | 1% | i | 21µM* | i | 14% | u
CC(C)CC1(C)N=C(c2ccccc2)C(=S)N1 (stereo unspecified) | -12% | i | u | i | -2% | -18%
Cc1cccc(OCC(=O)N/N=C/c2cccn2C)c1 | 16% | i | -24% | i | 11% | 0%
COc1cccc(Cn2c(=O)n(-c3cccc(Cl)c3)c(=O)c3c4c(sc32)CN(C(C)=O)CC4)c1 | x | i | 18µM* | u | x | u
CC(=O)C1=C(C)OC2(O)c3ccccc3C(=O)C12O (stereo unspecified) | 1% | i | 18µM* | i | -12% | u
O=C(Nc1ccccc1C(=O)OCc1cc(=O)n2nc(C3CC3)sc2n1)c1cccc(Cl)c1 | x | i | -12% | i | x | -10%
CC(=O)NC(c1ccc(F)c(F)c1)c1nc(-c2cnn(C)c2)cs1 (stereo unspecified) | 3% | i | 6% | i | 12% | 0%
Cc1cc2nc(NC(=O)C3(C)CCN3C(=O)C(C)C)[nH]c2cc1C (stereo unspecified) | 0% | i | -29% | i | 26% | -15%
O=C1NC(Cc2ccccc2)c2nc3cc(F)ccc3c(=O)n2-c2cc3ccccc3cc21 (stereo unspecified) | 16µM* | u | 5.8µM* | u | u | 5.2µM*
O=C(/C=C/c1ccccc1O)c1ccccc1 | -14% | i | 15µM* | i | 22% | 21µM*
CCOC(=O)c1sc2ncnc(NCC(c3cccs3)N(C)C)c2c1C (stereo unspecified) | -13% | i | u | 21µM* | -20% | 29µM*
Cn1nnnc1SCCNS(=O)(=O)c1ccccc1 | 25% | i | -22% | i | 24% | -4%
COc1ccc2c(CNCc3ccco3)c(C(=O)O)n(Cc3ccc(F)cc3Cl)c2c1 | x | i | 2.6µM* | i | x | u
Cc1ccc(C)c(CN2C(=O)c3ccccc3S(=O)c3ccc(C(=O)N4CCC(C)CC4)cc32)c1 (stereo unspecified) | x | i | 23µM* | i | x | u
CCOC(=O)N1CCC(NC(=O)c2cc(COc3ccccc3SC)on2)CC1 | u | i | 1.5µM* | 9.2µM* | 3% | 3.7µM*
CC(=O)N(C)Cc1ccc(C(=O)CSc2nnc(C3CC3)n2C2CC2)cc1 | -5% | i | -20% | i | -3% | 0%
COc1ccc(-c2csc(NC(=O)CS(=O)(=O)c3ccccc3)n2)cc1OC | 6% | i | 16µM* | u | 0% | u
COCC(=O)N[C@H]1CC[C@@H](CC(=O)OC)O[C@@H]1CO | 9% | i | 4% | i | 22% | 2%
COc1ccc(C(=O)C(C)OC(=O)c2cccc(S(=O)(=O)Nc3cc(Cl)c(OC)cc3OC)c2)cc1 (stereo unspecified) | -19% | i | 21µM* | i | -6% | 23µM*
CCc1cc(C(=O)OC)c(NC(=O)CN2CCN(C(=O)c3ccco3)CC2)s1 | -31% | i | u | i | -13% | u
CCN(C)C1CN(Cc2cn(Cc3ccc(F)cc3)nn2)S(=O)(=O)C1 (stereo unspecified) | 3% | i | -15% | i | 25% | 2%
O=c1c2ccccc2nc(/C=C/c2c[nH]c3ccccc23)n1-c1ccc([N+](=O)[O-])cc1 | 0% | i | u | i | 0% | 10µM*
Cc1ccccc1OCc1nc2ccccc2c(=O)n1/N=C/c1cn[nH]c1-c1ccc(Br)cc1 | -3% | u | u | 7.3µM* | -3% | u
Cc1c(C(=O)NC(C)(C)C)sc2ncnc(NCCN(C)C)c12 | x | x | -20% | x | x | 17%[9.04 µM]
COc1cc2ncnc(NCc3ccco3)c2cc1OC | 0% | i | u | i | 4% | 18µM*
SMILES | HT1080 IDH1KD tx | KB-3-1 tox | DT40 TDP1 no CPT | KB-V1 cytotox | HT1080-NT tox | TDP1 cell CPT
C/C(=N\NC(=O)c1ccccc1OCCOc1ccccc1)c1ccccc1F | u | i | 16µM* | u | u | u
CCN(CC)c1nn2c(=O)c(C(=O)NCc3cccc(C)c3)cnc2s1 | x | x | 16µM* | x | x | u
O=C(NCc1ccc2c(c1)OCO2)C1CCCN(S(=O)(=O)c2cccc3cccnc23)C1 (stereo unspecified) | -3% | i | 16µM* | i | -2% | u
O=C(NCc1ccco1)c1ccc(OC2CCN(Cc3ccccn3)CC2)cc1 | -2% | i | -3% | i | 4% | 2%
COc1ccc(Oc2ncc3nc(C)c(=O)n(Cc4cccc(OC)c4)c3n2)cc1 | x | x | -11% | x | x | -5%
CCCCC1=CC2=CC(=O)C(C)(OC(=O)CC)C(=O)C2=CN1CC(C)C (stereo unspecified) | 23% | i | u | i | 6% | u
O=C(COc1ccccc1Cl)N(Cc1cccc(F)c1)C1CCS(=O)(=O)C1 (stereo unspecified) | x | i | u | i | x | -6%
CCC(C(=O)Nc1cc(F)ccc1F)n1nc(-c2cc(C)ccc2C)ccc1=O (stereo unspecified) | x | u | u | i | x | u
COc1ccc(NC(=O)c2cc(CN3CCCC3)on2)cc1Cl | x | i | -11% | i | x | 0%
Cc1ccc(C2CC(C(F)(F)F)n3nc(C(=O)NCc4c(C)nn(C)c4C)c(Cl)c3N2)cc1 (stereo unspecified) | u | 21µM* | 5.2µM* | 5.8µM* | u | 4.6µM*
Cc1nc(-c2ccc(NC(=O)C3CC3)cc2)cs1 | 1% | i | 18µM* | i | 13% | 23µM*
O=C1SC(Nc2ccccc2)C(=O)N1c1ccccc1 (stereo unspecified) | 26% | x | -9% | x | 15% | 2%
Clc1ccc2c(c1)[C@H]1OCC[C@H]1[C@@H](c1ccco1)N2 | -8% | i | u | i | -4% | -78%
Cc1cc(NCCCN2CCOCC2)n2nc(C)c(-c3ccc(F)cc3)c2n1 | u | i | 16µM* | i | u | u
Cc1ccc(S(=O)(=O)N2C[C@H]3[C@H]4C(=O)N(c5ccccc5)C(=O)[C@H]4C[C@H](OC(=O)NCc4ccccc4F)[C@@]3(O)C2)cc1 | 10% | i | -29% | i | -2% | 1%
O=C(Nc1ccc2c(c1)OCCO2)c1ccc(Br)cc1 | -17% | i | u | u | u | u
COc1ccc(N2CCN(Cc3nc4c(c(=O)n(C)c(=O)n4C)n3Cc3ccccc3C)CC2)cc1 | 3% | i | 16µM* | i | -9% | 18µM*
